# Compound activity as filed in PubChem BioAssay.
# Gal4-VP16 FLuc = counter-screen for ROR gamma inhibitors: Gal4-VP16 reporter; Drosophila S2 Gal4-VP16 UAS-luciferase, luminescence, 20 h; Potency, µM (top dose mostly 53.6 µM), for inactives: top-dose activity, negative = inhibition, actives largely listed as inhibitors; actives 3.5% (n = 310,000); AID 2546;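 also: Gal4-VP16 expression switched on by copper sulfate through the metallothionein promoter; % is scaled to controls: 0 for no effect and ±100 for the full control effect; nearly all actives have a fitted effect of over 50% in size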
# ClpP mod = qHTS Assay for Activators of ClpP | purified B. subtilis ClpP, FRET peptide cleavage, 20 min | Potency, µM (titrated, usually from 57.5 µM), for inactives: top-dose activity change, negative = active | actives 1.9% (n = 340,000) | AID 651965, 2013; active = well fitted falling curve with a large enough effect; inconclusive = small, poorly fitted or top-dose-only effect; inactive = no such curve, though single readings can be large or run the other way; also: the source files actives as falling curves though it sought activators and does not explain the sign; nearly all actives have a fitted effect of over 65% in size
# Target sequence (P80244 whole entry, looked up): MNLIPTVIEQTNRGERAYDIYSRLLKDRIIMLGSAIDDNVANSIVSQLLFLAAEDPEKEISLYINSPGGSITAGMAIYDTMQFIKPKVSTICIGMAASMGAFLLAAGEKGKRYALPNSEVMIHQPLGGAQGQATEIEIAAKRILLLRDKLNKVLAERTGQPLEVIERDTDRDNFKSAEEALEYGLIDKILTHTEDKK
#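 Buffer: 100 mM Tris/HCl pH8, 100 mM KCl, 0.05% low protease BSA, 2.5% glycerol, 0.01% Tween-20. ClpP 10 microg/mL final; 20 min RT; delta FRET normalized to ADEP and DMSO controls.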
# PINK1 expr mod = PINK1 expression modulation; actives 0.2% (n = 410,000); AID 624263; PINK1 immunofluorescence, high-content cytometry, 24 h; Potency, µM (highest dose often 76.6 µM), inactives show at the top dose activation (PINK1 increase), most hits filed as activators; active = well fitted activation curve with a large enough effect; inconclusive = small, poorly fitted or top-dose-only effect; cell line not stated here; also: % of control where 0% means no effect; nearly all actives have a fitted effect of over 65% in size
#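 A stable cell line was treated with compounds at 5 concentrations for 24 hours, with CCCP as control. PINK1 levels and mitochondrial localization were measured by immunofluorescence with mitochondrial, cell and nuclear markers after fixation, read by laser-scanning cytometry.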
# Sfp inh = blocks B. subtilis Sfp PPTase activity | Q9F4F7 | Biochemical Sfp PPTase activity, qHTS | Potency, µM, for the others: largest response in the series, negative = inhibition, most hits filed as inhibitors | actives 3.5% (n = 310,000) | AID 1490;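 also: the enzyme is Sfp with the accession as filed and its product quenches rhodamine fluorescence; 0% = enzyme reaction without inhibitor and -100% = no enzyme wells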
#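 Fluorescence-quenching assay: 15 nM Sfp-PPTase preincubated 15 min at room temperature with compound, then 5 uM rhodamine-CoA and 12.5 uM BHQ-2-labelled YbbR peptide added. Fluorescence (ex 525/em 598 nm) read at start and after 30 min; difference gives rate.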
# RORg inh = ROR gamma (mouse) transcription inhibition. Drosophila S2 Gal4-RORgamma UAS-luciferase reporter, 20 h. Potency, µM (doses to about 53.6 µM), without a hit: top-dose activity change, negative = inhibition, usual class: inhibitors. actives 5.4% (n = 310,000); also: % is scaled to controls: 0 for no effect and ±100 for the full control effect; nearly all actives have a fitted effect of over 60% in size
# Target sequence (P51450 whole entry, looked up, the tested form may be a part): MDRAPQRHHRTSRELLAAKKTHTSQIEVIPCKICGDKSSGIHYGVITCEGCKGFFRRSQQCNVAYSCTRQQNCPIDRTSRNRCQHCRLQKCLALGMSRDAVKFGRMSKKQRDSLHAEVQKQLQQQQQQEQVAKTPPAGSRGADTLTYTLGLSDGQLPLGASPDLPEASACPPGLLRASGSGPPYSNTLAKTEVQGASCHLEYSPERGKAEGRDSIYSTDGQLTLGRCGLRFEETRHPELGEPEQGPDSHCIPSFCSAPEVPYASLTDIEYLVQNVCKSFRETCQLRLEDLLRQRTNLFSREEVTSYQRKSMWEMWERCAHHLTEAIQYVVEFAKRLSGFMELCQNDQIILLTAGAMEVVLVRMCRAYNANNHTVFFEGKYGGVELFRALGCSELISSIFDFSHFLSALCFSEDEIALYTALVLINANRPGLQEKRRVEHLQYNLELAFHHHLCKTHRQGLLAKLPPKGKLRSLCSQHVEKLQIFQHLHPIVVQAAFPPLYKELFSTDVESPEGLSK
#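 ROR gamma transcriptional activity was tracked as Gal4-UAS luciferase output in stably transfected Drosophila Schneider cells, with compound added 1 hr before 700 uM copper sulfate induction and a 20 hr ambient-temperature incubation.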
# Epigenetic derep = derepresses silenced GFP reporter in murine cells. Potency, µM (titrated, usually from 53.9 µM), for inactives: top-dose GFP activation, hits mostly activators. AID 1865. actives 0.2% (n = 280,000). murine LDR cells, GFP reporter derepression, 30 h; also: % of control where 0% means no effect; nearly all actives have a fitted effect of over 60% in size
#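 Murine LDR cells bearing a silenced CMV-driven GFP reporter were exposed to compound for 30 h at 37 C. After PBS washes, GFP-positive cells (20-120 um objects) counted by laser-scanning microplate cytometry.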
# Numbers without * were called inactive; ? = inconclusive; . = not tested or not shown; [ ] = another dose, or the depositor's remark. Only some compounds are listed: those with a hit (about 8.1% of all), similar ones and a draw of the others. Unless noted, calls follow the shape of the dose curve; as a rule, active = well fitted curve in the direction sought with a large enough effect; inconclusive = small, poorly fitted or top-dose-only effect, or another doubt; inactive = no such curve, though single readings can be large; an effect the other way counts as inactive or inconclusive. Potency is read from the fitted curve at half-maximal effect.
SMILES,Gal4-VP16 FLuc,ClpP mod,PINK1 expr mod,Sfp inh,RORg inh,Epigenetic derep
CCOc1cccc(NC(=O)C2CC(=O)N(C)C(=Nc3cccc(OC)c3)S2)c1 (stereo not drawn),.,-1%,-1%,.,.,-2%
c1nc2sc3c(c2c2nnnn12)CCC3,3%,14µM*,-1%,-11%,20%,1%
Cc1ccc(-n2nc3c(c2NC(=O)C(C)(C)C)CSC3)c(C)c1,-23%,-1%,3%[38.3 µM],71µM*,21%,-1%
CCOC(=O)N1CCC(Nc2ncnc3c2cnn3-c2ccc(Cl)cc2)CC1,8%,0%,3%,18%,8.9µM*,-2%
CNC(=S)N/N=C/c1c(Cl)cccc1Cl,6.3µM*,-3%,-1%,-26%,3.2µM*,5%
Cc1cnc(-c2nnc(N(C)C(=O)C3CCOC3)s2)cn1 (stereo not drawn),8%,28µM*,-1%,3%,26%,2%
CCOc1ccc(CC(=O)NCc2ccc3c(c2)CCN3C(C)=O)cc1OCC,.,-4%,0%,.,.,0%
CC(=O)Nc1ccc(S(=O)(=O)NC(CC(=O)NCCc2ccccc2)C(C)C)cc1 (stereo not drawn),1%,0%,.,5%,40%,1%
COc1cc(C(=O)N2CCNC(=O)C2CC(=O)Nc2ccc(C)c(C)c2)cc(OC)c1OC (stereo not drawn),.,1%,0%,.,.,-1%
Cc1ccc(-c2nc(SCC(=O)NCC3CCCO3)c(-c3ccc(Cl)cc3)[nH]2)cc1 (stereo not drawn),-11%,-21%,9%,-2%,?,3%
CCC(C)(C)C1CCc2[nH]nc(C(=O)N/N=C(\C)c3ccco3)c2C1 (stereo not drawn),?,.,8%,7%,?,0%
CCCCOc1cccc(C2c3c(oc4ccccc4c3=O)C(=O)N2c2ccccn2)c1 (stereo not drawn),.,-2%,-1%,.,.,5%
Cc1ccc(N2C(=O)C3C(C2=O)N2CCCN2C3c2ccccc2)cc1C (stereo not drawn),-9%,.,1%,20%,1%,0%
Cc1[nH]n(-c2ccccc2)c(=O)c1N=Nc1ccccc1C(=O)O,11%,-1%,-2%,-15%,23%,.
COC(=O)c1cc(OC)c(OC)cc1NC(=O)CC1CCCCC1,1%,28µM*,18%[38.3 µM],11%,27%,1%
CCC1NC(=O)C(NC(=O)c2ncccc2O)C(C)OC(=O)C(c2ccccc2)NC(=O)C2CC(=O)CCN2C(=O)C(Cc2ccccc2)N(C)C(=O)C2CCCN2C1=O (stereo not drawn),-4%,.,.,0%,32%,.
COc1ccc(C(=O)NN)cc1,-11%,.,2%,12%,?,1%
COC(=O)c1cc(OC)c(OC)cc1NC(=S)Nc1cccc(Cl)c1,6.3µM*,-4%,1%,12%,4µM*,-3%
O=C(c1cc2nc(-c3ccco3)cc(C(F)(F)F)n2n1)N1CCN(c2ccccc2)CC1,0%,-1%,.,-15%,?,0%
CC(=O)N1CCC2(CC1)C/C(=N\NC(=S)Nc1ccc(C)cc1)c1cc(O)ccc1O2,?,-30%,0%,1%,10µM*,3%
Cc1ccc(C)c(NC(=S)NC(NC(=O)OCc2ccccc2)C(Cl)(Cl)Cl)c1 (stereo not drawn),?,-2%,9%,15%,14µM*,0%
CCCCCn1cnc2c(=S)nc(N)[nH]c21,?,3%,2%,2.5µM*,?,1%
O=C(c1ccc2c(c1)N(Cc1cccc(Cl)c1)C(=O)c1ccccc1S2(=O)=O)N1CCN(Cc2ccccc2)CC1,.,-1%,2%,.,.,0%
O=C1[C@@H]2[C@H]3[C@H](O)[C@H](O)C/C(=N/OC[C@@H](O)COCc4ccco4)[C@H]3CC[C@H]2C(=O)N1c1ccc(F)cc1F,-13%[10 µM],.,.,13%,-4%[10 µM],1%[10.1 µM]
COc1ccc(-n2cc(-c3ccccc3)[nH]c2=S)c(OC)c1,7.9µM*,?,1%,?,2.5µM*,.
SMILES,Gal4-VP16 FLuc,ClpP mod,PINK1 expr mod,Sfp inh,RORg inh,Epigenetic derep
CCc1ccc(/C=C2\SC(=S)N(CCCC(=O)Nc3ccc(C(=O)O)cc3)C2=O)cc1,?,2%,3%,-23%,4µM*,.
Cc1c(-c2ccccc2)[nH]n2c(=O)c3c(nc12)CCCC3,?,25µM*,0%,5%,12%,-1%
COc1cc(C(=S)N2CCCC2)cc(OC)c1OC,-23%,0%,6%,50µM*,-22%,-4%
CCOc1cc(/C=C/c2cc(C(=O)O)c3ccccc3n2)ccc1OC,?,-4%,4%,-7%,13µM*,-1%
CC(C)C(=O)NC(=S)Nc1ccc(S(=O)(=O)N(C)Cc2ccccc2)cc1,?,0%,2%,9%,14µM*,1%
Cc1cc(C)c2cc(C#N)c(NCCNC(=S)NCCCN3CCOCC3)nc2c1,5%,4%,-1%,3%,?,-1%
Cc1ccc(S(=O)(=O)CC2CSc3nc(N)cc(=O)n32)cc1 (stereo not drawn),6%,1%,-1%,9%,2%,-1%
COc1ccc(CCC(=O)NCc2nc3cccnc3n2Cc2ccc(F)cc2)cc1,.,0%,0%,.,.,1%
N#Cc1nc(-c2ccc(OCc3ccccc3)cc2)oc1N1CCOCC1,-8%,28µM*,?,-3%,13%,2%
S=c1[nH]nc(-c2ccco2)n1/N=C/c1ccc(Cl)cc1Cl,18µM*,-2%,-1%,-6%,5.6µM*,1%
Cc1ccc(CNC(=O)C2CCCN(Cc3nc(-c4cccc(C)c4)oc3C)C2)cc1 (stereo not drawn),.,-2%,6%,.,.,0%
CCCCCNc1nc(-c2ccccc2)nc(-n2ccnc2)n1,-5%,25µM*,4%,20%,?,2%
S=c1[nH]cc(-c2ccccc2)n1-c1ccccc1Cl,7.1µM*,-2%,0%,?,3.5µM*,0%
CCOc1ccc(-c2cc(CCCC(=O)NCCc3ccc(Cl)cc3)no2)cc1,.,0%,1%,.,.,0%
Cc1sc2c(c1C)c(=O)n(Cc1ccccc1)c(=O)n2CC(=O)Nc1cccc(Cl)c1,.,-2%,1%,.,.,7%
CCCn1c(SCC#N)nc2c(c1=O)C1(CCCC1)Cc1ccccc1-2,5%,-18%,3%,-5%,-23%,-1%
Cc1cc(C)nc(SCc2ccc(C(=O)N/N=C/c3ccncc3)cc2)n1,-2%,.,-1%,12%,0%,1%
CCCCNc1nc(CC)c2c(c1C#N)CCCC2,3%,28µM*,3%,2%,-3%,0%
COC(=O)C1=C(CSc2nc3c(cc2C#N)CN(C)CC3)OC(N)=C(C#N)C1c1ccccc1F (stereo not drawn),17%,-16%,3%[38.3 µM],22µM*,?,4%
CC(=O)N1CCCc2cc(S(=O)(=O)NCc3ccccc3Cl)ccc21,.,1%,0%,.,.,0%
